The record followed here is PubChem BioAssay (Tox21).

Each structure is given as a SMILES string. Records with an inconclusive call do not appear. Activity calls are given as the source filed them. Unless noted, the call rests on the fitted dose curve.

Assay [1] addresses KiSS-1 receptor (Homo sapiens) (UniProt Q969F8). In words: Human kisspeptin (KISS1R) small molecule agonists, calcium flux assay in KISS1R-HEK293 cells (AID 1920064; active means well fitted activation curve with a large enough effect in the repeat runs). The gist of the method:
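Intracellular calcium mobilization in KISS1R-HEK293 cells was recorded by fluorescence (Ex/Em 480/540) for 3 min following compound addition to cells pre-loaded 1 h with calcium dye.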
Background: A change in cytosolic calcium serves as a functional read-out for many receptors and channels.

Assay [2] can be described thus: G protein-coupled receptor (GPCR) small molecule agonists, calcium flux assay: HEK293 wild type cell line counter screen (AID 1920065). The gist of the method:
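In this agonist-mode screen, ATP is the positive control and DMSO the vehicle. Cells grow 18 h before a 1 h dye incubation at 37 C; signal is taken at Ex/Em 480/540 over 3 min.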

Assay [3] is described as follows: p53 small molecule agonists, cell-based qHTS assay with rat liver microsomes (AID 1963578). The gist of the method:
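p53RE-bla cells were exposed to compounds together with rat liver microsomes (0.5 mg/mL final) and NADPH (0.5 mg/mL final) for 16 h at 37 C, then read by LiveBLAzer beta-lactamase fluorescence after 2 h at room temperature.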
A general note: Quantitative high-throughput screening tests each substance at several concentrations.

The nature of assay [4]: p53 small molecule agonists, cell-based qHTS assay with human liver microsomes: qHTS cell viability counter screen (AID 1963579). Further: nearly all actives have a fitted effect of over 45% in size. Further: potency means the concentration at half of the fitted maximal effect. In a few lines: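 p53RE-bla cells (4,000/well) were pre-incubated 5 h at 37 C, then given compounds in DMSO plus human liver microsomes (0.5 mg/mL final) and NADPH (0.5 mg/mL final) for 16 h at 37 C. Viability was read by CellTiter-Glo luminescence.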

Assay [5] is described as follows: p53 small molecule agonists, cell-based qHTS assay with rat liver microsomes: qHTS cell viability counter screen (AID 1963580). Further: nearly all actives have a fitted effect of over 45% in size. In a few lines: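 In HCT-116 cells carrying a p53 response element-bla reporter, compounds were metabolically activated in situ by rat liver microsomes with NADPH over 16 h. Cell ATP content then served as the cytotoxicity measure.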
Assay [6] is described as follows: p53 small molecule agonists, cell-based qHTS assay (AID 1963582; active means well fitted activation curve with a large enough effect in the signal ratio in the repeat runs, not every such curve was filed as active; the % refers to the signal ratio; further: potency means the concentration at half of the fitted maximal effect). In a few lines: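 Agonist activity was scored from beta-lactamase FRET fluorescence in p53RE-bla cells treated 16 h at 37 C with compounds in DMSO, substrate incubation being 2 h at room temperature.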
Assay [7] deals with 5-hydroxytryptamine receptor 2A (Homo sapiens) (UniProt P28223). The assay is described as follows: 5-hydroxytryptamine receptor 2A (HTR2A) small molecule antagonists, cell-based qHTS assay (AID 1963586). Further: nearly all actives have a fitted effect of over 45% in size. In a few lines:
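Antagonist-mode intracellular calcium assay: DOI (4 nM) added after 5 min compound pre-incubation at room temperature to dye-loaded HTR2A-CHO cells. Fluorescence followed for 3 min, sampled every second.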

Assay [8] concerns the target Muscarinic acetylcholine receptor M1 (Homo sapiens) (UniProt P11229). In words: Cholinergic receptor muscarinic 1 (CHRM1) small molecule agonists, cell-based qHTS assay (AID 1963589). Further: nearly all actives have a fitted effect of over 35% in size. The gist of the method:
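Stable CHRM1-CHO cells (human receptor) were incubated 18 h, dye-loaded for 1 h at 37 C and exposed to test compounds for agonist activity, with calcium-dependent fluorescence followed kinetically.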

The target of assay [9] is Beta-2 adrenergic receptor (Homo sapiens) (UniProt P07550). The assay is described as follows: Adrenergic beta2 receptor (ADRB2) small molecule antagonists, cell-based qHTS assay (AID 1963592). Further: nearly all actives have a fitted effect of over 50% in size. Further: potency means the concentration at half of the fitted maximal effect. In a few lines: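 Cells (CHO, stable ADRB2 overexpression) incubated 18-20hr at 37C; compounds added from DMSO; agonist mix (1nM isoproterenol, 100uM IBMX, 25uM Ro-20-1724) added; 0.5hr RT; d2-cAMP and anti-cAMP-cryptate added; 1hr RT; 665/615 nm read.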

For assay [10], the target named is D(2) dopamine receptor (Homo sapiens) (UniProt P14416). The assay is described as follows: Dopamine D2 receptor (DRD2) small molecule agonists, cell-based qHTS assay (AID 1963594). Further: nearly all actives have a fitted effect of over 35% in size. The gist of the method:
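HEK293 cells stably expressing DRD2 were cultured 24 h at 37 C, then given Ro20-1724 (0.1 mM final) and compounds for 10 min at room temperature. NKH477 (200nM) was then added for 30 min. cAMP was read by HTRF.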

Assay [11] has the same target. In words: Dopamine D2 receptor (DRD2) small molecule antagonists, cell-based qHTS assay (AID 1963595; active means well fitted inhibition curve with a large enough effect in the signal ratio in the repeat runs, with a control signal flat; the % refers to the signal ratio; further: potency means the concentration at half of the fitted maximal effect). The gist of the method:
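Stable D2 receptor HEK293 line, 24 h after seeding. Compound preincubated 10 min, then quinpirole (12 nM) with forskolin analogue NKH477 (200 nM), 30 min, room temperature. Detection by time-resolved FRET of cAMP.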

The target in assay [12] is Gonadotropin-releasing hormone receptor (Homo sapiens) (UniProt P30968). In words: Human gonadotropin-releasing hormone receptor (GnRHR) small molecule agonists, calcium flux assay in GnRHR-HEK293 cells (AID 1920063). Further: nearly all actives have a fitted effect of over 35% in size. In a few lines:
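Tox21-format agonist screen using human GnRHR-expressing HEK293 cells and a fluorescent calcium dye; kinetic 3-min fluorescence reading after compound addition, 15-point concentration series run in triplicate.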

The nature of assay [13]: p53 small molecule agonists, cell-based qHTS assay: qHTS cell viability counter screen (AID 1963581). Further: nearly all actives have a fitted effect of over 45% in size. In a few lines:
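Compounds are pinned onto HCT-116 p53RE-bla cells and left 16 h at 37 C. Following the reporter FRET read, ATP is quantified by CellTiter-Glo luminescence after 30 min at room temperature.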

The target of assay [14] is 5-hydroxytryptamine receptor 2A (Homo sapiens) (UniProt P28223). In words: 5-hydroxytryptamine receptor 2A (HTR2A) small molecule agonists, cell-based qHTS assay (AID 1963587). Further: nearly all actives have a fitted effect of over 30% in size. The gist of the method:
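HTR2A-CHO cells, plated 18 h at 37 C/5% CO2, dye-loaded 1 h at 37 C; compounds in DMSO added by pin tool (agonist mode). Intracellular calcium flux read as kinetic fluorescence on FDSS over 2 min at 1 s intervals.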

Assay [15] is described as follows: cAMP Responsive Elements (CRE) small molecule agonists, cell-based qHTS assay (AID 1963590). In a few lines:
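FRET-based beta-lactamase readout (LiveBLAzer B/G, 2 h RT) quantified CRE activation in HEK 293T CRE-bla cells after 3 h treatment with DMSO-dissolved compounds.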

Assay [16] in a line: cAMP Responsive Elements (CRE) small molecule antagonists, cell-based qHTS assay (AID 1963591; active means well fitted inhibition curve with a large enough effect in the signal ratio in the repeat runs, not every such curve was filed as active; the % refers to the signal ratio). The gist of the method:
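qHTS in CRE-bla HEK 293T cells: compound in DMSO, then 0.25 uM NKH477 (final), 3 h at 37 °C/5% CO2; beta-lactamase FRET read-out after 2 h substrate incubation.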

The target of assay [17] is Beta-2 adrenergic receptor (Homo sapiens) (UniProt P07550). The assay is described as follows: Adrenergic beta2 receptor (ADRB2) small molecule agonists, cell-based qHTS assay (AID 1963593).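 Further: CHO cells stably overexpressing human ADRB2.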 The gist of the method: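 CHO cells stably over-expressing ADRB2 were plated overnight at 37C, then dosed with compounds plus a stimulation mix containing 100uM IBMX and 25uM Ro-20-1724 for 0.5hr at room temperature. cAMP was measured by HTRF competition, 1hr.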

The nature of assay [18]: p53 small molecule agonists, cell-based qHTS assay with human liver microsomes (AID 1963577). Further: potency means the concentration at half of the fitted maximal effect. The gist of the method:
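p53RE-bla reporter cells were pre-incubated 5 h at 37 C, then treated with compounds plus human liver microsomes (0.5 mg/mL final) and NADPH (0.5 mg/mL final) for 16 h at 37 C. Beta-lactamase activity was read by LiveBLAzer fluorescence after 2 h at room temperature.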

The target of assay [19] is Muscarinic acetylcholine receptor M1 (Homo sapiens) (UniProt P11229). In words: Cholinergic receptor muscarinic 1 (CHRM1) small molecule antagonists, cell-based qHTS assay (AID 1963588). Further: nearly all actives have a fitted effect of over 40% in size. The gist of the method:
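CHRM1-CHO calcium-flux assay, antagonist mode. Cells were seeded 18 h, dye-loaded 1 h at 37 C and given compound for 5 min at RT, then acetylcholine was added at 50nM. FDSS fluorescence was read 3 min; 15 concentrations, three runs.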

Chain of 5-hydroxytryptamine receptor 2A (Homo sapiens) (P28223 whole entry, looked up): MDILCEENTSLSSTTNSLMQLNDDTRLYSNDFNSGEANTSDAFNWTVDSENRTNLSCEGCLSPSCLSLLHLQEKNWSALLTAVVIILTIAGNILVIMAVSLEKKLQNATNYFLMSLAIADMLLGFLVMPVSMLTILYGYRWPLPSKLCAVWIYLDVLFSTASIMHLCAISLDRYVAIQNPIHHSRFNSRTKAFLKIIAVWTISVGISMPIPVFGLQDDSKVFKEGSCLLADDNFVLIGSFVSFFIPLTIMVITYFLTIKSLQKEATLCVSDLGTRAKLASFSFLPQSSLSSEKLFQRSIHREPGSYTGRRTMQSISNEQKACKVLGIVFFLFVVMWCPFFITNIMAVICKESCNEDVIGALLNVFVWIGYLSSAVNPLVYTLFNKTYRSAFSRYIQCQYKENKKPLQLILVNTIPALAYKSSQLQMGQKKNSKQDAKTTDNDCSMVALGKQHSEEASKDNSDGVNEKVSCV
Chain of D(2) dopamine receptor (Homo sapiens) (P14416 whole entry, looked up): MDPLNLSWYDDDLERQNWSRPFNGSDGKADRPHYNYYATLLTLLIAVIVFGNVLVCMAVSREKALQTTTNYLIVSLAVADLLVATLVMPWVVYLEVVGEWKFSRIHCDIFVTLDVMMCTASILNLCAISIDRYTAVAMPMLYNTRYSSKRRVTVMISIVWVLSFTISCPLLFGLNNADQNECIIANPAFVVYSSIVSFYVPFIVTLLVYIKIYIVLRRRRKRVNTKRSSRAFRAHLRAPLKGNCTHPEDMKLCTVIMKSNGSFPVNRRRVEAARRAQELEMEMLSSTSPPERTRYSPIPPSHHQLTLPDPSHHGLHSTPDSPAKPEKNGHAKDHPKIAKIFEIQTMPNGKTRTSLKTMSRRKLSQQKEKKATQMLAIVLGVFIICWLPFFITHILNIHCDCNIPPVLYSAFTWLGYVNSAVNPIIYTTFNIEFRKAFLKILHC
Chain of Muscarinic acetylcholine receptor M1 (Homo sapiens) (P11229 whole entry, looked up): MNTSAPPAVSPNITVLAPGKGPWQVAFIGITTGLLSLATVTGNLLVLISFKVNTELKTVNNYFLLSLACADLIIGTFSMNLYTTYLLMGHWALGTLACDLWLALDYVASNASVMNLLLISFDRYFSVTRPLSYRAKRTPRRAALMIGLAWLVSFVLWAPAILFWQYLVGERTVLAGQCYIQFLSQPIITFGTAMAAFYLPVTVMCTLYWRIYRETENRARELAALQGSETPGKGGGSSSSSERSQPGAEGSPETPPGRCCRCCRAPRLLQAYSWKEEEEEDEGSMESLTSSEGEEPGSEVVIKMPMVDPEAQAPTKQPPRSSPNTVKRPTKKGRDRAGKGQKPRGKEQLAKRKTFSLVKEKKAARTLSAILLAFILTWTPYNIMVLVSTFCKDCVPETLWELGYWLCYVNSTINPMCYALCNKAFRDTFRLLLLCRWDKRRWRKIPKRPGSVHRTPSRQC
Chain of KiSS-1 receptor (Homo sapiens) (Q969F8 whole entry, looked up): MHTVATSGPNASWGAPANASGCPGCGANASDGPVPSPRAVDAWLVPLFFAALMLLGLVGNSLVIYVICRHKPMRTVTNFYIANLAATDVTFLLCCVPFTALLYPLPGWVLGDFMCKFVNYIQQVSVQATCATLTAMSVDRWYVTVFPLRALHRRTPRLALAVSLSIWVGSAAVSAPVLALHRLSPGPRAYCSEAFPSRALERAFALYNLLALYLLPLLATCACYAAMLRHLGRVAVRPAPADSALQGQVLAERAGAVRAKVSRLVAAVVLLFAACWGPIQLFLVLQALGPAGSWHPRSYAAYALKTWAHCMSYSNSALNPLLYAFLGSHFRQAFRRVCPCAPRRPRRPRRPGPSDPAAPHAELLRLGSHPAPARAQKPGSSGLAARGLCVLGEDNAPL
Chain of Beta-2 adrenergic receptor (Homo sapiens) (P07550 whole entry, looked up): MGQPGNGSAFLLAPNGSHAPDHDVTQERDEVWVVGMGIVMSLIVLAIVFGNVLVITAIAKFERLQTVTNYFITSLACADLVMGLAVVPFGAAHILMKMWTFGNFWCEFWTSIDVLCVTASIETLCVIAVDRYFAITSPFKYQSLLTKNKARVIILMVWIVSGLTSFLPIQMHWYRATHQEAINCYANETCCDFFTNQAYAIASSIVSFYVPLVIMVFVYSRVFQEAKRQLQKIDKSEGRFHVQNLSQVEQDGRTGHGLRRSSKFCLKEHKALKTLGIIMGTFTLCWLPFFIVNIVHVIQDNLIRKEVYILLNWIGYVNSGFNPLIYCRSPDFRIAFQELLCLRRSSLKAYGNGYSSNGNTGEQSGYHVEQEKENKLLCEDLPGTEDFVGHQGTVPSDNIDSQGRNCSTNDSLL
Chain of Gonadotropin-releasing hormone receptor (Homo sapiens) (P30968 whole entry, looked up): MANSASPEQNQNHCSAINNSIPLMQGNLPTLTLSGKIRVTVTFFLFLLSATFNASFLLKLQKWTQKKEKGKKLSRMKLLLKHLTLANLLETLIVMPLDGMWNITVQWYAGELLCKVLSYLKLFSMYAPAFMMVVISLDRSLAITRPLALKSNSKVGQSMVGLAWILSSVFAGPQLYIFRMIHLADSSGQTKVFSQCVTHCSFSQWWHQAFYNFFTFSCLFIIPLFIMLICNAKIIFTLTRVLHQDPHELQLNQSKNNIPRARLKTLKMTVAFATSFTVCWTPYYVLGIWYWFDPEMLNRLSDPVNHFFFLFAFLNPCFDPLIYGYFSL

Take `Oc1ccc(Cl)cc1C1CCCC1`: the Potency entry in assay [1], in [2], in assay [3], in [5], in assay [6] and in assay [7] was “inactive” throughout. The Potency entry in assay [8], in assay [9] and in [10] was “inactive” throughout. Further, the Potency is 36.3 µM (active) in [4] and 61.1 µM (active) in assay [11].
Turning to `C[N+]1(C)CCC(OC(=O)C(O)(c2ccccc2)C2CCCC2)C1` (stereo not drawn), the Potency entry in [12], in assay [2], in [13], in assay [6], in assay [7] and in [14] was “inactive” throughout. Moreover, the Potency result in assay [8], in assay [15], in assay [16], in assay [9], in assay [10] and in assay [11] was “inactive” throughout.
For the compound `CO[C@]1(NC(=O)CSC(F)F)C(=O)N2C(C(=O)O)=C(CSc3nnnn3CCO)CO[C@H]21`, the Potency entry in assay [2], in [3], in assay [4], in [5], in assay [6] and in assay [7] was “inactive” each time. Also, the Potency result in [14], in [8], in assay [15], in assay [16], in assay [9] and in assay [17] was “inactive” in each case. In addition, the Potency entry in assay [10] and in [11] was “inactive” in each case.
As for `CC(C)n1c(/C=C/[C@@H](O)C[C@@H](O)CC(=O)O)c(-c2ccc(F)cc2)c2ccccc21`, the Potency result in assay [1], in [2], in assay [13], in [15], in assay [10] and in [11] was “inactive” throughout.
For the compound `O=[N+]([O-])c1cc([N+](=O)[O-])c2ccc(S(=O)(=O)O)cc2c1O`, the Potency result in assay [2], in [4], in assay [5] and in assay [13] was “inactive” throughout.
Consider `CCN(CC)CCCC(C)Nc1c2ccc(Cl)cc2nc2ccc(OC)cc12` (stereo not drawn), for which the Potency result in [1], in [4] and in assay [13] was “inactive” each time. The Potency in [6] is 19.9 µM (active).
Turning to `CC(C)(C)c1csc(-c2cc3cc(OCc4ccccc4CC(=O)O)ccc3o2)n1`, the Potency result in [1], in [2], in assay [18], in [3], in assay [7] and in [10] was “inactive” throughout. The Potency entry in [11] is “inactive”. The Potency in [4] was 45.8 µM (active).
For the compound `CNCC[C@H](Oc1cccc2ccccc12)c1cccs1`, the Potency entry in assay [1], in assay [2], in [3], in [4], in assay [13] and in assay [8] was “inactive” throughout. The Potency result in [15], in [16] and in assay [11] was “inactive” throughout.
Consider `CCCCCCCC/C=C\CCCCCCCC(=O)OCCO`, for which the Potency result in assay [12], in assay [2], in assay [4], in [5], in [14] and in assay [19] was “inactive” throughout. In addition, the Potency entry in assay [9], in assay [17], in [10] and in assay [11] was “inactive” each time.
Take `S=P(N1CC1)(N1CC1)N1CC1`: the Potency entry in [1], in assay [2], in assay [4], in [5], in assay [13] and in assay [6] was “inactive” in each case. For the same compound, the Potency entry in assay [7], in [19], in [15] and in [10] was “inactive” in each case. Further, the Potency in assay [18] was 34.1 µM (active).
On to `C#C[C@]1(O)CC[C@H]2[C@@H]3[C@H](C)CC4=C(CCC(=O)C4)[C@H]3CC[C@@]21C`, for which the Potency result in [1], in assay [2], in assay [3], in assay [4], in assay [5] and in assay [13] was “inactive” each time. Moreover, the Potency entry in assay [6] and in [11] was “inactive” each time. Moreover, the Potency in assay [9] was 23.7 µM (active).
